Measured values: PubChem BioAssay AID1159580 (chemical genetic matrix, 2015)
Values joined by “and” are separate entries in the source; they are usually repeats but may differ in a detail not shown here. Equal entries are not always repeated. About 2,000 (36%) of roughly 5,500 compounds were called active. Roughly 18% stayed inconclusive and do not appear here. Rule as the data show it: active = normalized growth mostly below about 0.91 (no sharp cut-off); inconclusive = no clear call, values can overlap the other calls; inactive = mostly above about 0.92. The list shows a part of the results.

Test: chemical genetic growth profiling, strain panel (AID 1159580);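 also: tested at 20 µM; growth read once vehicle control cultures reached saturation at 30 °C; 1 = growth at the plate median or of vehicle wells; lower values mean less growth of the strain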
Details: S. cerevisiae deletion strains, growth OD

Measured: normalized growth

CC1(C)C(=O)[C@@H]2C[C@@]3(O)C4=CC(=O)O[C@@H](c5ccoc5)[C@]4(C)CCC3[C@@](C)(C2=O)[C@H]1CC(=O)O (stereo partly specified)
inactive: locus YAL021C, strain ccr4, hits give low values 0.988 | locus YAL026C, strain drs2, hits give low values 1.02 | locus YAL030W, strain snc1, hits give low values 0.997 | locus YBL061C, strain skt5, hits give low values 1.01 | locus YBR009C, strain hhf1, hits give low values 1 | locus YBR021W, strain FUR4, hits give low values 1 | locus YBR023C, strain chs3, hits give low values 1.01 | locus YBR171W, strain sec66, hits give low values 1.01 | locus YBR229C, strain ROT2, hits give low values 1.01 | locus YBR231C, strain swc5, hits give low values 1.01 | locus YBR279W, strain paf1, hits give low values 1.01 | locus YCL011C, strain gbp2, hits give low values 1.02 | locus YCL016C, strain dcc1, hits give low values 1.01 | locus YCL029C, strain bik1, hits give low values 0.995 | locus YCL061C, strain MRC1, hits give low values 1 | locus YCL069W, strain vba3, hits give low values 1.01 | locus YCR088W, strain abp1, hits give low values 1 | locus YDL005C, strain med2, hits give low values 0.996 | locus YDL035C, strain GPR1, hits give low values 1.03 | locus YDL040C, strain nat1, hits give low values 0.991 | locus YDL074C, strain BRE1, hits give low values 1.02 | locus YDL101C, strain DUN1, hits give low values 1.01 | locus YDL185W, strain tfp1, hits give low values 0.995 | locus YDL192W, strain arf1, hits give low values 1 | locus YDR001C, strain nth1, hits give low values 1.01 | locus YDR069C, strain doa4, hits give low values 1.02 | locus YDR101C, strain arx1, hits give low values 0.993 | locus YDR137W, strain rgp1, hits give low values 1.04 | locus YDR150W, strain NUM1, hits give low values 1.01 | locus YDR159W, strain sac3, hits give low values 1.01 | locus YDR162C, strain NBP2, hits give low values 1.03 | locus YDR195W, strain ref2 0.972 | locus YDR297W, strain sur2, hits give low values 1.01 | locus YDR318W, strain mcm21, hits give low values 0.996 | locus YDR334W, strain swr1, hits give low values 1.01 | locus YDR335W, strain msn5, hits give low values 1.01 | locus YDR388W, hits give low values 0.967 | locus YDR392W, strain spt3, hits give low values 1.01 | locus YDR502C, strain sam2, hits give low values 0.991 | locus YEL003W, strain gim4, hits give low values 1.03 | locus YEL037C, strain rad23, hits give low values 1.01 | locus YEL061C, strain CIN8 (second series), hits give low values 1.02 | locus YEL061C, strain CIN8, hits give low values 1 | locus YER015W, strain faa2, hits give low values 1 | locus YER016W, strain bim1, hits give low values 1 | locus YER110C, hits give low values 0.984 | locus YER111C, strain swi4, hits give low values 1.01 | locus YER155C, strain BEM2 (second series), hits give low values 1.02 | locus YER155C, strain BEM2, hits give low values 1 | locus YER167W, strain BCK2, hits give low values 1 | locus YFR010W, strain ubp6, hits give low values 1.01 | locus YGL078C, strain dbp3, hits give low values 0.996 | locus YGL086W, strain mad1, hits give low values 1.01 | locus YGL167C, strain pmr1, hits give low values 1 | locus YGL173C, strain kem1, hits give low values 1.01 | locus YGL227W, strain vid30, hits give low values 0.998 | locus YGL240W, strain doc1, hits give low values 1.01 | locus YGL248W, strain PDE1, hits give low values 1 | locus YGL253W, strain hxk2, hits give low values 1.01 | locus YGR135W, strain pre9, hits give low values 0.997 | locus YGR252W, strain gcn5, hits give low values 1 | locus YHR013C, strain ard1, hits give low values 1.02 | locus YHR027C, strain rpn1, hits give low values 0.993 | locus YHR030C, strain SLT2, hits give low values 0.98 | locus YHR079C, strain IRE1 (second series), hits give low values 0.996 | locus YHR079C, strain IRE1, hits give low values 0.956 | locus YHR094C, strain hxt1, hits give low values 0.981 | locus YHR129C, strain ARP1, hits give low values 1 | locus YHR142W, strain chs7, hits give low values 1.02 | locus YHR200W, strain rpn10, hits give low values 0.988 | locus YIL066C, strain RNR3, hits give low values 1 | locus YIL073C, strain SPO22, hits give low values 1.05 | locus YIL125W, strain kgd1, hits give low values 0.994 | locus YIR030C, strain dcg1, hits give low values 0.993 | locus YJL092W, strain hpr5, hits give low values 1.01 | locus YJL095W, strain BCK1 (second series), hits give low values 1 | locus YJL095W, strain BCK1, hits give low values 1.02 and 0.973 | locus YJL115W, strain asf1, hits give low values 1.02 | locus YJL129C, strain trk1, hits give low values 0.998 | locus YJL134W, strain LCB3, hits give low values 1 | locus YJL154C, strain vps35, hits give low values 1 | locus YJL164C, strain tpk1, hits give low values 1.01 | locus YJL166W, strain qcr8, hits give low values 1.02 | locus YJL168C, strain set2, hits give low values 0.994 | locus YJL187C, strain SWE1 (second series), hits give low values 1.01 | locus YJL187C, strain SWE1, hits give low values 1.03
